Screening data deposited in PubChem BioAssay by National Center for Advancing Translational Sciences (NCATS).
NPR1 antag: Natriuretic polypeptide receptor (hNpr1) antagonism - Primary qHTS | Atrial natriuretic peptide receptor 1 (Homo sapiens), P16066 | actives 1.6% (n = 76,000) | AID 1347048, 2019 | HEK293 hNpr1 GloSensor cGMP, ANP-stimulated luminescence | Potency, µM (doses to about 46.3 µM), hits mostly inhibitors; calls by dose curve; further: nearly all actives have a fitted effect of over 60% in size
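Compound pre-incubated 30 min at room temperature on GloSensor-loaded HEK293 cells stably carrying hNpr1 and the pGS-40F cGMP biosensor. Stimulation uses hNppA at 0.1 nM final; luminescence is taken at baseline and 20 min post-agonist.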
NIH3T3 tox: Cytotoxic Profiling in NIH 3T3 Cell Line of Diverse Libraries Using Quantitative High-Throughput Screening. Potency, µM (highest dose often 96.7 µM), most hits filed as inhibitors. NIH 3T3 viability, CellTiter-Glo ATP luminescence, 48-72 h. AID 1345082, 2018. actives 4.3% (n = 94,000); further: nearly all actives have a fitted effect of over 55% in size
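NIH 3T3 cells at 400 cells/well received 23 nL of compound by pintool and were incubated 48 or 72 h at 37 °C. Viability was read as ATP-coupled CellTiter-Glo luminescence.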
GPT2 inh: Primary qHTS assay for inhibitors of Glutamate pyruvate transaminase 2 (GPT2); Alanine aminotransferase 2 (Homo sapiens), Q8TD30; Recombinant GPT2, coupled pyruvate oxidase/HRP Amplex Red fluorescence; Potency, µM (titrated, usually from 57.7 µM), usual class: inhibitors; AID 1671188, 2021; actives 0.25% (n = 100,000); further: nearly all actives have a fitted effect of over 60% in size
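Fluorescence of coupled pyruvate oxidase/HRP/Amplex Red system (50uM Amplex, 30 min, dark) reports pyruvate formed by GPT2. Enzyme reaction: 10ng/uL GPT2, 2mM L-alanine, 250uM a-KG, 30 min room temperature, pH 7.5; 50uM AOA control.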
HEK cytotox: Cytotoxic Profiling in HEK 293 Cell Line of Diverse Libraries Using Quantitative High-Throughput Screening. HEK 293 viability, ATP luminescence (CellTiter-Glo), 48-72 h. Potency, µM (highest dose often 115 µM), most hits filed as inhibitors. actives 6.6% (n = 94,000). AID 1345083, 2018; further: nearly all actives have a fitted effect of over 60% in size
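Luminescence from cellular ATP, measured with CellTiter-Glo, indicates HEK 293 viability. Cells plated at 250 cells/well are treated with compound for 48 or 72 hr at 37 degree Celsius before reagent addition.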
FLuc inh: Firefly luciferase inhibition profiling of diverse chemical library using quantitative high-throughput screening; Luciferin 4-monooxygenase (Photinus pyralis), P08659; purified P. pyralis luciferase, luminescence, biochemical; Potency, µM (highest dose often 115 µM), hits mostly inhibitors; actives 2.5% (n = 76,000); AID 1347043, 2019; further: nearly all actives have a fitted effect of over 65% in size
Target sequence (P08659 whole entry, looked up): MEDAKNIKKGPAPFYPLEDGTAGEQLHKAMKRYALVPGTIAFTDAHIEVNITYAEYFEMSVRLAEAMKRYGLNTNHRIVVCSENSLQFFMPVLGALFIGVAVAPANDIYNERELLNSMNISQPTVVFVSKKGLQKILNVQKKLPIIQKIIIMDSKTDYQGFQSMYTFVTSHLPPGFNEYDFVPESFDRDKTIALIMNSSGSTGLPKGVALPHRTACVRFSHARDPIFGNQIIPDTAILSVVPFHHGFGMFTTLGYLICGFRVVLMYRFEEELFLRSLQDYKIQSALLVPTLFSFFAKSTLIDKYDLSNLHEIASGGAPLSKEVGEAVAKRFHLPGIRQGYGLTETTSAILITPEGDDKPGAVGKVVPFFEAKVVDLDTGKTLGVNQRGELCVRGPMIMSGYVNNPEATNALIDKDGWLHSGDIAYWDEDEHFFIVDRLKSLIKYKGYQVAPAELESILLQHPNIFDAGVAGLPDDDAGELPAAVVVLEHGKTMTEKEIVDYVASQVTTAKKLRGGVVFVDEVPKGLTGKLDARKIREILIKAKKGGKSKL
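FLuc 10nM, D-luciferin 10uM, ATP 10uM, Mg acetate 10mM, Tris acetate pH 7.5, Tween/BSA; cpd qHTS; enzyme added last; CCD luminescence.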
NPR1 antag cnf: Natriuretic polypeptide receptor (hNpr1) antagonism - Confirmation. AID 1347044, 2019. Potency, µM (doses to about 57.6 µM), hits mostly inhibitors. shares compounds with NPR1 antag. HEK293 hNpr1 cGMP GloSensor luminescence, ANP-stimulated. actives 76% (n = 1,400); calls by dose curve; further: nearly all actives have a fitted effect of over 70% in size
Npr2 selectivity: Natriuretic polypeptide receptor (hNpr2) antagonism - Subtype selectivity assay; shares compounds with NPR1 antag; HEK293 hNpr2 GloSensor cGMP luminescence, CNP-stimulated; Potency, µM (titrated, usually from 57.6 µM), actives largely listed as inhibitors; actives 67% (n = 1,400); AID 1347046, 2019; calls by dose curve; further: nearly all actives have a fitted effect of over 70% in size
FLuc counter: Natriuretic polypeptide receptor (hNpr1) antagonism - Confirmation firefly luciferase (FLuc) inhibition counterscreen; shares compounds with NPR1 antag; purified FLuc enzyme, luminescence, Km substrate; Potency, µM (top dose mostly 57.6 µM), most hits filed as inhibitors; actives 0.7% (n = 1,400); AID 1347047, 2019
GloSensor cGMP: Natriuretic polypeptide receptor (hNpr1) antagonism - Counterscreen GloSensor control cell line. shares compounds with NPR1 antag. HEK293 GloSensor cGMP, SNP-stimulated, luminescence. Potency, µM (top dose mostly 57.6 µM), most hits filed as inhibitors. actives 69% (n = 1,400). AID 1347051, 2019; calls by dose curve; further: nearly all actives have a fitted effect of over 70% in size
Each line names hits and unclear results; the compound was inactive in the other large screens (follow-up assays come after a bar, where shown); ! = not active in a repeat. Only some compounds are listed: those with a hit (about 10% of all), similar ones and a draw of the others. Unless noted, the call rests on the fitted dose curve; in most records, active means well fitted curve in the direction sought with a large enough effect; inconclusive means small, poorly fitted or top-dose-only effect, or another doubt; inactive means no such curve, though single readings can be large; an effect the other way counts as inactive or inconclusive.

CC(=O)Nc1ccc(CN2CCCC23Cc2ccccc2CN(C(=O)CCC(=O)O)C3)cc1 (centres undefined)	none (no result: NPR1 antag, FLuc inh)
CCc1ccc(CNC(=O)C2CCN(c3cc(C(F)(F)F)ncn3)CC2)cc1	NPR1 antag 14µM, NIH3T3 tox inconclusive, HEK cytotox inconclusive | NPR1 antag cnf 22µM | Npr2 selectivity 17µM | FLuc counter inactive | GloSensor cGMP 14µM
O=C(C1CCCN(c2nc(-c3ccccc3)nc3c2CCC3)C1)N1CCNCC1 (centres undefined)	NIH3T3 tox inconclusive, HEK cytotox inconclusive
Cc1ccc(CN2CCn3c(nn(-c4ccc(C(F)(F)F)cc4)c3=O)C2)cc1	NIH3T3 tox inconclusive, HEK cytotox inconclusive
CC(C)c1noc(CC2CCN(C(=O)Cc3ccc(F)cc3)CC2)n1	none
COc1ccc(NC(=O)Cn2c(N(C)Cc3ccccc3)nc(C)cc2=O)cc1	NPR1 antag 11.2µM, NIH3T3 tox inconclusive, HEK cytotox 44.7µM | NPR1 antag cnf 19.3µM | Npr2 selectivity inconclusive | FLuc counter inactive | GloSensor cGMP 15.3µM
O=C(C1CN(C2CCCCC2)C(=O)N1)N1CCC(c2ccccc2)CC1 (centres undefined)	NIH3T3 tox inconclusive, HEK cytotox inconclusive (no result: NPR1 antag, FLuc inh)
Cc1nc(C2CC(O)C2)cc(N2CCN(c3nc4ccccc4s3)CC2)n1 (centres undefined)	NPR1 antag 7.1µM, NIH3T3 tox inconclusive, HEK cytotox inconclusive | NPR1 antag cnf 9.7µM | Npr2 selectivity 11µM | FLuc counter inactive | GloSensor cGMP 8.6µM
O=C(O)CCn1ncc2cc(OCC3CCN(C(=O)C4CCCC4)CC3)ccc21	NIH3T3 tox inconclusive, FLuc inh inconclusive
Cc1nc(CN2C(=O)OC3(CCN(Cc4c[nH]c5ccccc45)CC3)C2(C)c2ccccc2)cs1 (centres undefined)	NIH3T3 tox 20µM, HEK cytotox inconclusive | NPR1 antag cnf inconclusive | Npr2 selectivity inconclusive | FLuc counter inactive | GloSensor cGMP inactive
CC1(C)[C@H](Cc2cc(-c3ccc(F)cc3)on2)C[C@@H]1NS(C)(=O)=O	NPR1 antag inconclusive, NIH3T3 tox inconclusive, HEK cytotox 71µM, FLuc inh inconclusive | NPR1 antag cnf 40µM | Npr2 selectivity 40µM | FLuc counter inactive | GloSensor cGMP 35µM
C[S+](=O)([O-])CCn1ncc2cc(OCc3cccc(-c4ccc(Cl)cc4)c3)ccc21	NPR1 antag inconclusive, NIH3T3 tox inconclusive, GPT2 inh inconclusive, HEK cytotox inconclusive | NPR1 antag cnf 31.4µM | Npr2 selectivity 31.4µM | FLuc counter inconclusive | GloSensor cGMP 35.3µM
CNC(=O)c1cc(C2CC2)nc2c1c(C1CCN(C(=O)c3ccncc3)CC1)nn2C	none (no result: NPR1 antag, GPT2 inh, FLuc inh)
CC(C)CNC(=O)c1ccc2oc(-c3ccccn3)nc2c1	NIH3T3 tox inconclusive, HEK cytotox inconclusive (no result: NPR1 antag, FLuc inh)
CC(C)c1ccc(NC(=O)c2cc3n(n2)CC(c2ccc(Cl)cc2)OC3)cc1 (centres undefined)	NPR1 antag 10µM, HEK cytotox inconclusive | NPR1 antag cnf 13.7µM | Npr2 selectivity inconclusive | FLuc counter inactive | GloSensor cGMP 10.9µM
CC(C)NC(=O)c1cn2cc(-c3cccnc3)sc2n1	NIH3T3 tox inconclusive, HEK cytotox inconclusive (no result: NPR1 antag, FLuc inh)
CCC1Oc2ccc(NC(=O)c3ccccc3OC(C)=O)cc2CN(Cc2ccccc2F)C1=O (centres undefined)	NPR1 antag 0.708µM, NIH3T3 tox 14.1µM, HEK cytotox 25.1µM | NPR1 antag cnf 24.3µM | Npr2 selectivity 24.3µM | FLuc counter inactive | GloSensor cGMP 21.7µM
C[S+](=O)([O-])N1Cc2ccccc2CC12CN(C(=O)c1ccc(C(F)(F)F)cc1)C2	NIH3T3 tox inconclusive, HEK cytotox inconclusive
COc1cc(Cl)ccc1C(=O)NC1CCN(c2cc(C(F)(F)F)nc(C)n2)CC1	NPR1 antag inconclusive, NIH3T3 tox inconclusive, HEK cytotox inconclusive | NPR1 antag cnf 21.7µM | Npr2 selectivity 21.7µM | FLuc counter inactive | GloSensor cGMP 19.3µM
COc1ccc(-c2noc(CC3CCN(C(=O)COc4ccc(C)cc4)CC3)n2)cc1	NPR1 antag 6.31µM, NIH3T3 tox inconclusive, HEK cytotox inconclusive | NPR1 antag cnf 7.69µM | Npr2 selectivity 8.62µM | FLuc counter inactive | GloSensor cGMP 8.62µM
COc1ccc(N2CCN(c3nc(C(=O)NCc4ccc(C)c(C)c4)cs3)CC2)cc1	NPR1 antag 13µM, NIH3T3 tox inconclusive, HEK cytotox 13µM | NPR1 antag cnf 9.7µM | Npr2 selectivity 14µM | FLuc counter inactive | GloSensor cGMP 11µM
O=C(COc1ccc(F)cc1)N1CCC(Oc2ccc(-c3noc(C4CC4)n3)cc2)C1 (centres undefined)	NPR1 antag 11.2µM, NIH3T3 tox inconclusive, HEK cytotox inconclusive | NPR1 antag cnf inconclusive | Npr2 selectivity inconclusive | FLuc counter inactive | GloSensor cGMP 30.6µM
O=C(NCc1cccc(F)c1)c1csc(N2CCN(c3ccc(Cl)cc3)CC2)n1	NPR1 antag 12.6µM, HEK cytotox inconclusive | NPR1 antag cnf 24.3µM | Npr2 selectivity 24.3µM | FLuc counter inactive | GloSensor cGMP 21.7µM
COc1ccc(-c2nc3cc(C)ccc3cc2CN2CCN(C)C(=O)C2)cc1OC	HEK cytotox inconclusive
COCC(=O)NC1CCN(C(=O)c2ccc(-c3cccs3)cc2)CC1	NIH3T3 tox inconclusive, HEK cytotox inconclusive (no result: NPR1 antag, FLuc inh)
COCCNC(=O)[C@@H]1C[C@H](Oc2cccnc2)CN1C(=O)c1cc2ccccc2[nH]1	none (no result: NPR1 antag, FLuc inh)
